Reference: the supplement of paper PMC6555819

Columns and labels:
Experiment in all cases: PBM binding z-score (relative to random genomic background probes); higher = stronger binding; sequences stand for … in GC…GCGATTGACAGCGTAGAATGAAGG
[1] = system: FXR:RXRa (NR concentration 270 nM, RXRa partner concentration 90 nM)
Outline: (§1)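 Ligand-free nuclear receptor dimers were bound for 1 h to custom Agilent 4×180K protein-binding microarrays. Detection used antibodies against each partner (one per run). Binding z-scores rest on regression-normalized fluorescence, with random background probes as the reference.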

[2] = system: LXRa:RXRa (NR concentration 270 nM, RXRa partner concentration 90 nM)
Outline: as §1

[3] = system: LXRa homodimer (NR concentration 270 nM)
Outline: as §1

[4] = system: LXRb:RXRa (NR concentration 270 nM, RXRa partner concentration 90 nM)
Outline: as §1

[5] = system: LXRb homodimer (NR concentration 270 nM)
Outline: as §1

[6] = system: PPARa:RXRa (NR concentration 270 nM, RXRa partner concentration 90 nM)
Outline: as §1

[7] = system: PPARg:RXRa (NR concentration 180 nM, RXRa partner concentration 90 nM)
Outline: as §1

[8] = system: PPARg:RXRa 270nM:90nM, anti-RXR (NR concentration 270 nM, RXRa partner concentration 90 nM)
Outline: as §1

[9] = system: PPARg:RXRa 30nM:10nM, anti-RXR (NR concentration 30 nM, RXRa partner concentration 10 nM)
Outline: as §1

[10] = system: PPARg:RXRa 90nM:30nM, anti-RXR (NR concentration 90 nM, RXRa partner concentration 30 nM)
Outline: as §1

[11] = system: PPARg:RXRa DBDmut IVT, anti-RXR (DBD mutation: RXRa K156A/R161A, NR concentration 270 nM, RXRa partner concentration 90 nM)
Outline: as §1

[12] = system: PPARg:RXRa IVT, anti-PPARg (NR concentration 270 nM, RXRa partner concentration 90 nM)
Outline: as §1

[13] = system: PPARg DBDmut:RXRa IVT, anti-PPARg (DBD mutation: PPARg1 K132A/R137A, NR concentration 270 nM, RXRa partner concentration 90 nM)
Outline: as §1

[14] = system: PPARg DBDmut IVT, anti-PPARg (DBD mutation: PPARg1 K132A/R137A, NR concentration 270 nM)
Outline: as §1

[15] = system: PPARg homodimer (NR concentration 180 nM)
Outline: as §1

[16] = system: PXR:RXRa (NR concentration 270 nM, RXRa partner concentration 90 nM)
Outline: as §1

[17] = system: PXR homodimer (NR concentration 270 nM)
Outline: as §1

[18] = system: RARa:RXR (NR concentration 270 nM, RXRa partner concentration 90 nM)
Outline: as §1

[19] = system: RARa homodimer (NR concentration 270 nM)
Outline: as §1

[20] = system: RARb:RXRa (NR concentration 270 nM, RXRa partner concentration 90 nM)
Outline: as §1

Row | Sequence | PBM binding z-score [1] | PBM binding z-score [2] | PBM binding z-score [3] | PBM binding z-score [4] | PBM binding z-score [5] | PBM binding z-score [6] | PBM binding z-score [7] | PBM binding z-score [8] | PBM binding z-score [9] | PBM binding z-score [10] | PBM binding z-score [11] | PBM binding z-score [12] | PBM binding z-score [13] | PBM binding z-score [14] | PBM binding z-score [15] | PBM binding z-score [16] | PBM binding z-score [17] | PBM binding z-score [18] | PBM binding z-score [19] | PBM binding z-score [20]
1 | ATTCCAAGGTGATCGTGAGGTCGTTGATACTAAC | 2.16 | 1.56 | 0.734 | 1.23 | 0.167 | 1.52 | 0.194 | 0.382 | 0.172 | 0.122 | 0.951 | 1.47 | 0.731 | 0.342 | 0.792 | 3.26 | 1.64 | 2.55 | 0.906 | 1.33
2 | TCTTGTAGATCAAGGGTTAAGAAAGCCGAAGCCT | 0.439 | 0.813 | -0.616 | 0.958 | -0.606 | 3.12 | 5.36 | 6.4 | 5.41 | 7.18 | 1.55 | 2.33 | 0.632 | -0.0594 | 1.12 | 0.471 | -0.23 | 1.06 | -0.354 | 0.694
3 | TCTTGTAGATCAACAGGTGGTTAAGAAAGATCGA | -0.0557 | 0.0664 | -0.0924 | -0.247 | -0.293 | 0.436 | -0.255 | 1.22 | 2.58 | 1.8 | 1.73 | 0.582 | 0.605 | 0.677 | 0.713 | -0.0683 | 0.00391 | 0.0313 | 0.688 | -0.0604
4 | ATATGTAGGTTATAGGGTCATTCAGTTTGCGCAT | 4.47 | 4.26 | 2.22 | 3.98 | 1.38 | 5.36 | 7.99 | 7.04 | 5.54 | 7.25 | 7.51 | 7.16 | 2.03 | 1.57 | 3.17 | 4.88 | 8.92 | 5.18 | 1.96 | 3.19
5 | GCTAGTTGGTCAGTAAAAGGTCACACACCGGTCG | 3.43 | 4.13 | 4.61 | 3.79 | 0.823 | 4.31 | 3.03 | 4.23 | 2.21 | 4.37 | 1.12 | 2.86 | -0.0862 | 0.91 | 4.27 | 4.95 | 1.3 | 5.91 | 3.23 | 4.19
6 | TAGCCTAGGTCATGCGGGCCTGTATAGTGTCGGC | 3.73 | 3.24 | 0.135 | 1.6 | -0.428 | 3.27 | 1.91 | 2.39 | 0.161 | 1.45 | 1.65 | 2.76 | -0.075 | -0.309 | 0.586 | 1.27 | -0.864 | 2.14 | -0.78 | 3.55
7 | ACAGACAGGTGAGTGAAGGTAACTCGGCTGGACG | 0.29 | 0.0989 | -0.627 | -0.781 | -0.86 | -0.0904 | 0.606 | 0.0767 | -0.28 | -0.126 | 0.175 | 0.33 | -0.433 | -0.413 | 0.0145 | -0.486 | -0.431 | -0.0751 | -0.294 | 0.411
8 | CCTACTGGGCCATCAGATCATTGATATCAACGTT | -0.345 | -0.391 | -0.0851 | -0.263 | -0.349 | 0.662 | 1.01 | 1.49 | 0.163 | 1.28 | 4.57 | 3.97 | 0.261 | 0.0377 | -0.139 | -0.487 | -0.238 | -0.391 | 0.289 | 0.228
9 | TCATAGAGGTAAACAGGTGAAAGTCCGTAAGTTA | 0.648 | 0.794 | -0.178 | 0.62 | -0.997 | 2.14 | 1.65 | 2.55 | 2.8 | 2.68 | 2.54 | 2.16 | 0.176 | 0.0732 | 0.143 | 0.625 | -0.208 | 1.11 | 0.579 | 0.861
10 | ATAGACAGGTGAGTGAAGGTAACTCAGCTGGACG | 0.729 | 0.567 | -0.416 | -0.043 | 0.00945 | 0.437 | 0.69 | 0.369 | 0.155 | 0.444 | -0.0175 | 0.973 | 0.246 | 0.208 | 0.132 | 0.352 | 0.0205 | 0.959 | -0.0264 | 0.603
11 | ACTAGCAGGCCAGGTTTGGGTCACTCAAACAAAG | -0.191 | -0.164 | -0.504 | 0.269 | -0.651 | 0.985 | -0.123 | 0.025 | -0.537 | -0.199 | -0.173 | 0.446 | -0.511 | -0.687 | 0.235 | 0.351 | -0.166 | 1.17 | -0.279 | 1.32
12 | ACTAGCAGGCCAAGTTTGGGTCACTCACACAAAG | 0.272 | 0.288 | -0.0849 | 0.693 | -0.282 | 1.41 | 0.507 | 0.233 | -0.397 | -0.0603 | 0.874 | 1.38 | -1.02 | 0.437 | 0.553 | 0.973 | 0.229 | 1.62 | -0.272 | 2.06
13 | GCATATAGGTAATATAAGGTGAAAGTCCGATTGT | 1.9 | 3.31 | 0.295 | 1.14 | -0.277 | 1.81 | 1.55 | 1.24 | 0.669 | 1.16 | 3.84 | 3.32 | 1.58 | 0.946 | 0.929 | 0.702 | 0.375 | 1.78 | 0.541 | 0.618
14 | TCGAGTAGGTTAGGGGCATACAGAATGGCGTCGA | 0.679 | 0.555 | -0.335 | 0.825 | -0.198 | 1.39 | 1.04 | 1.65 | 1.4 | 1.6 | 1.98 | 1.38 | 0.000515 | -1.13 | 0.459 | 0.501 | 0.171 | 0.678 | -0.124 | 1.06
